In experiment [1] the target is human Vitamin D Receptor (VDR), VDR (gene 7421) (UniProt P11473). As to the kind of experiment: ATG_VDR_TRANS: Attagene TRANS-FACTORIAL HepG2 Assay for human Vitamin D Receptor (VDR) (AID 2283022; active = hit-call score of the fitted dose curve at least 0.9, where 1 is the maximum). Summed up: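 HepG2 cells were transiently transfected with multiple GAL4-UAS reporter units, so signal reflects exogenous chimeric receptor-Gal4 activity. After 24 h compound exposure, reporter mRNA was measured by RT-PCR, fluorescent labelling and capillary electrophoresis, fitted for gain of signal versus DMSO.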

Read-out in experiment [2]: Matrix Metallopeptidase 1 (MMP1), MMP1 (gene 4312)
As to the kind of experiment: BSK_BE3C_MMP1: BioMAP Diversity Plus: BE3C Assay for Matrix Metallopeptidase 1 (MMP1) Biomarker Activity (AID 2283024). As to conditions: primary human bronchial epithelial cells; actives raise or lower the signal. Summed up: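 ELISA measurement of MMP-1 after 24 h compound exposure of primary human bronchial epithelial cells. Changes in either direction fitted relative to DMSO; parallel SRB staining checked overt cytotoxicity.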

The nature of experiment [3]: BSK_3C_Vis: BioMAP Diversity Plus: 3C Assay for Morphology Visualization (AID 2283025).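 Also: fitted both ways so gain or loss versus DMSO counts.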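 As to AC50: light microscopy image of cell morphology used as background control.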 The conditions noted are these: primary human endothelial cells (HUVEC). Put shortly:
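Light-microscopy visualization of HUVEC cultures at 24 h post-treatment, with DMSO as baseline for bidirectional fitting.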

A short description of experiment [4]: BSK_4H_SRB: Viability Assessment in the BioMAP Diversity Plus: 4H Assay (AID 2283027).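 Also: cells exposed to compound for 24 h before staining.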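 As to AC50: curves fitted both ways versus DMSO so AC50 may be loss or gain.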 As to conditions: primary human endothelial cells (HUVEC). Summed up: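 HUVEC, 24 h post-dose; 10% TCA fix, 0.1% SRB stain, A560 nm. Total protein = overt cytotoxicity, parallel to biomarker read. Bidirectional fit vs DMSO baseline.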
A short description of experiment [5]: BSK_BE3C_SRB: Viability Assessment in the BioMAP Diversity Plus: BE3C Assay (AID 2283028).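 As to AC50: fitted both ways so AC50 may mark signal gain or loss versus DMSO.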 As to conditions: primary human bronchial epithelial cells. Put shortly:
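Human primary bronchial epithelial cells were exposed to test chemicals for 24 h. Total protein in parallel cultures was then measured by staining with 0.1% sulforhodamine B after 10% TCA fixation, with absorbance read at 560 nm. Activity was fitted bidirectionally against DMSO.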

Read-out in experiment [6]: Thrombomodulin, THBD (gene 7056)
Description: BSK_3C_Thrombomodulin: BioMAP Diversity Plus: 3C Assay for Thrombomodulin Biomarker Activity (AID 2283029). As to conditions: primary human endothelial cells (HUVEC); actives raise or lower the signal. Summed up:
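ELISA measurement of thrombomodulin on HUVEC surface 24 h after chemical dosing; activity fitted in both directions relative to DMSO vehicle.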

Read-out in experiment [7]: Urokinase-type plasminogen activator receptor (uPAR), PLAUR (gene 5329)
Description: BSK_4H_uPAR: BioMAP Diversity Plus: 4H Assay for Urokinase-type plasminogen activator receptor (uPAR) Biomarker Activity (AID 2283030). The conditions noted are these: primary human endothelial cells (HUVEC); actives raise or lower the signal. Put shortly:
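Primary human umbilical vein endothelial cells were exposed to chemical for 24 h before cell-surface uPAR was quantified by ELISA. Activity was fitted bidirectionally against the DMSO negative control baseline.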

Read-out in experiment [8]: Vascular endothelial growth factor receptor 2 (Homo sapiens) (UniProt P35968)
Description: BSK_4H_VEGFRII: BioMAP Diversity Plus: 4H Assay for Vascular endothelial growth factor receptor 2 (VEGFR2) Biomarker Activity (AID 2283031).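 As to AC50: cell-surface VEGFR2 protein level quantified by ELISA.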 As to conditions: primary human endothelial cells (HUVEC); actives raise or lower the signal. Summed up: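 Primary human umbilical vein endothelial cells in the BioMAP 4H system were dosed with test chemical, and 24 h later VEGFRII was measured by ELISA. Activity was fitted bidirectionally against DMSO as negative control and baseline.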

Experiment [9] can be described thus: BSK_3C_SRB: Viability Assessment in the BioMAP Diversity Plus: 3C Assay (AID 2283023).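 Also: fitted both ways against DMSO so a hit may be signal rise or drop.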 As to conditions: primary human endothelial cells (HUVEC). Summed up: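 Primary human umbilical vein endothelial cells in the 3C system were read 24 h after compound dosing. Total protein was stained with 0.1% sulforhodamine B after 10% TCA fixation and read at 560 nm, with bidirectional fitting against DMSO as baseline.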

Read-out in experiment [10]: Pselectin, SELP (gene 6403)
Description: BSK_4H_Pselectin: BioMAP Diversity Plus: 4H Assay for Pselectin Biomarker Activity (AID 2283026). As to conditions: primary human endothelial cells (HUVEC); actives raise or lower the signal. Put shortly: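 ELISA of surface P-selectin on HUVEC, 24 h after dosing, with parallel SRB staining (0.1% after 10% TCA fixation, 560 nm) for overt cytotoxicity. Activity fitted in both directions relative to DMSO.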

Data on 14 compounds can be found in PubChem BioAssay (EPA / NIEHS).

Where “and” joins values, the source holds several entries; their conditions need not be identical. Equal entries are not always repeated. Inconclusive results are not listed. More than one record can exist for a structure, and the calls need not agree. Calls of active or inactive are those of the source. The calls were made as follows, unless noted: active = hit-call score of the fitted dose curve at least 0.9, where 1 is the maximum; inactive = score below 0.9.

Chain of human Vitamin D Receptor (VDR), VDR (gene 7421) (P11473 whole entry, looked up, the tested form may be a part): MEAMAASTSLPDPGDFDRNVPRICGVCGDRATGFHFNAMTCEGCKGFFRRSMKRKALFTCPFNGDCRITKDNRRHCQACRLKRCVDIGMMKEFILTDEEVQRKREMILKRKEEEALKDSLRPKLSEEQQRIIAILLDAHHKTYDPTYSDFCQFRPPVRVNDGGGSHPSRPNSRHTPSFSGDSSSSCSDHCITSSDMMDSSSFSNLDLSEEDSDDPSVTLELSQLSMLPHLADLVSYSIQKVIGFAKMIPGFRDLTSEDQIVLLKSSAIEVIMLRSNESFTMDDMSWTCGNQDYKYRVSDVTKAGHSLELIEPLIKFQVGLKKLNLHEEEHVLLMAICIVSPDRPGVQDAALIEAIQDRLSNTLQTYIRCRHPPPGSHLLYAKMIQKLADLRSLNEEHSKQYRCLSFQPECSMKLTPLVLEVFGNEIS

With `O=S(=O)(O)C(F)(F)C(F)(F)C(F)(F)C(F)(F)C(F)(F)C(F)(F)C(F)(F)C(F)(F)F`, the result in experiment [1], in experiment [2], in [3], in experiment [4], in [5] and in experiment [6] was inactive. Also, the outcome in experiment [7] and in [8] was inactive. The AC50 in experiment [3] is 37.7 µM (active) and 13.7 µM (active); in experiment [5] it was 19.8 µM (active) [middle of 7 runs]; in [7], 463 nM (active) and 14.2 µM (active).
As to `O=[N+]([O-])c1c(Cl)c(Cl)c(Cl)c(Cl)c1Cl`, the AC50 in [9] was 30.9 µM (active); in experiment [3], 37.5 µM (active). In addition, the outcome in experiment [2], in experiment [4], in experiment [5], in experiment [6], in experiment [7] and in experiment [8] was inactive.
Take `CC(C)N(C(=O)COc1nnc(C(F)(F)F)s1)c1ccc(F)cc1`: the outcome in [2], in experiment [3], in experiment [4], in experiment [5], in [6] and in experiment [7] was inactive. The outcome in experiment [8] was inactive. In experiment [10], the AC50 is 11.1 µM (active).
As for `CNC(=O)CSP(=S)(OC)OC`, the result in [1], in experiment [2], in [3], in experiment [4], in [5] and in experiment [6] was inactive. In addition, the outcome in experiment [7] and in experiment [8] was inactive.
Turning to `CN1CSC(=S)N(C)C1`, the result in experiment [2], in experiment [4], in experiment [5], in experiment [7] and in experiment [8] was inactive. Further, the AC50 in experiment [3] was 13.2 µM (active); in experiment [6], 5.21 µM (active).
Take `CNC(=O)Oc1cccc(N=CN(C)C)c1`: the outcome in [2], in [4], in [5], in experiment [6], in [7] and in experiment [8] was inactive. Further, the half-maximal activity concentration (AC50) in experiment [3] is 39 µM (active).
As for `COc1nn(CSP(=S)(OC)OC)c(=O)s1`, the outcome in [9], in experiment [2], in experiment [3], in experiment [4], in experiment [5] and in experiment [6] was inactive. Further, the result in experiment [7] and in experiment [8] was inactive.
Take `CCc1ccc(C(=O)NN(C(=O)c2cc(C)cc(C)c2)C(C)(C)C)cc1`: the result in experiment [2], in [3], in experiment [6] and in [8] was inactive. In addition, the figures for the AC50 in [4], in experiment [5] and in experiment [7] were 17.7 µM (active), 15.4 µM (active) and 24.2 µM (active), respectively.
In the case of `Cc1[nH]c(=O)n(C(C)(C)C)c(=O)c1Cl`, the outcome in experiment [2], in [3], in experiment [4], in experiment [5], in [6] and in experiment [7] was inactive. For the same compound, the outcome in [8] was inactive.
On to `COc1cc(OC)nc(NC(=O)NS(=O)(=O)c2cc(NC=O)ccc2C(=O)N(C)C)n1`, for which the result in experiment [2], in experiment [3], in experiment [4], in [5], in [6] and in experiment [7] was inactive. Besides, the result in [8] was inactive.
For `O=C(NC(=O)c1c(F)cccc1F)Nc1ccc(OC(F)(F)C(F)OC(F)(F)F)c(Cl)c1` (configuration not stated), the result in experiment [2], in experiment [3], in experiment [4], in experiment [5], in experiment [6] and in experiment [7] was inactive. The outcome in experiment [8] was inactive.
Turning to `CCC(C)(NC(=O)c1cc(Cl)c(C)c(Cl)c1)C(=O)CCl` (configuration not stated), the AC50 was 27 µM (active) in experiment [2]; 7.99 µM (active) in experiment [3]; 27.3 µM (active) in experiment [4]; 16.5 µM (active) in [5]; 26.1 µM (active) in experiment [7]; 20 µM (active) in experiment [8]. For the same compound, in experiment [6], the outcome was inactive.
Turning to `CC1(c2ccc(Oc3ccccc3)cc2)OC(=O)N(Nc2ccccc2)C1=O` (configuration not stated), the AC50 is 28.5 µM (active) in experiment [9]; 16.3 µM (active) in experiment [3]; 20 µM (active) in experiment [4]; 27.5 µM (active) in experiment [5]; 16.1 µM (active) in experiment [7]; 20 µM (active) in experiment [8]. Besides, the outcome in experiment [2] and in experiment [6] was inactive.
With `CC(C)(C)C(O)/C(=C\c1ccc(Cl)cc1Cl)n1cncn1` (configuration not stated), the compound was called inactive in experiment [1] and in experiment [6]. In addition, the AC50 in experiment [2] was 33.6 µM (active); in experiment [3], 37.2 µM (active); in [4] it was 15.8 µM (active); in experiment [7], 27.9 µM (active); in experiment [8] it was 27.4 µM (active).

The AC50 is the midpoint of the concentration-response curve, whichever way the signal moves.
